This note sets out measurements from PubChem BioAssay (EPA / NIEHS).

Values joined by “and” are separate entries in the source; they are usually repeats but may differ in a detail not shown here. Equal entries are not always repeated. Inconclusive results are not listed. A structure can be active in one record and inactive in another. Active and inactive are the calls of the source. The calls were made as follows: active = hit-call score of the fitted dose curve at least 0.9, where 1 is the maximum; inconclusive = response in the unintended direction; inactive = score below 0.9.

Test system in the first experiment: not listed separately
Kind of experiment: ArunA_Migration_hNP: ArunA Biomedical's Oris Neuroprogenitor (hNP) Cell Migration Assay (AID 2283754). Summed up: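 Human H9-derived hNP1 neuroprogenitors on Matrigel with LIF/bFGF, plated around seeding stoppers for 16 h at 37C; stoppers removed at start of 72 h chemical exposure. Calcein-AM staining, fluorescence 494/517 nm in detection zone; loss-of-signal vs DMSO; cytochalasin D control.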
As to `ClCC(Cl)CCl`, the call was inactive.
Same read-out and setting: under `ClC1(Cl)C2(Cl)C3(Cl)C4(Cl)C(Cl)(Cl)C5(Cl)C3(Cl)C1(Cl)C5(Cl)C24Cl` (stereo unspecified) stands “inactive”.
Take `CC(C)(C)c1cc(O)ccc1O`: the half-maximal activity concentration (AC50) was 33.7 µM (active).

The target of the next experiment is Luciferin 4-monooxygenase (Photinus pyralis) (UniProt P08659). Kind of experiment: CCTE_Simmons_QuantiLum_inhib_2: CCTE's Firefly Luciferase Inhibition Assay, Simmons Lab (AID 2283767).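 As to AC50: potency for inhibitors that lower luciferase luminescence relative to DMSO.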 The method in brief: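 Counter-screen for nonspecific enzyme inhibition: purified firefly luciferase incubated 30 min at 37C with chemicals up to 87.5 uM final, then luminescence measured after luciferin/dATP injection; activity fitted against DMSO baseline.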
Chain of Luciferin 4-monooxygenase (Photinus pyralis) (P08659 whole entry, looked up): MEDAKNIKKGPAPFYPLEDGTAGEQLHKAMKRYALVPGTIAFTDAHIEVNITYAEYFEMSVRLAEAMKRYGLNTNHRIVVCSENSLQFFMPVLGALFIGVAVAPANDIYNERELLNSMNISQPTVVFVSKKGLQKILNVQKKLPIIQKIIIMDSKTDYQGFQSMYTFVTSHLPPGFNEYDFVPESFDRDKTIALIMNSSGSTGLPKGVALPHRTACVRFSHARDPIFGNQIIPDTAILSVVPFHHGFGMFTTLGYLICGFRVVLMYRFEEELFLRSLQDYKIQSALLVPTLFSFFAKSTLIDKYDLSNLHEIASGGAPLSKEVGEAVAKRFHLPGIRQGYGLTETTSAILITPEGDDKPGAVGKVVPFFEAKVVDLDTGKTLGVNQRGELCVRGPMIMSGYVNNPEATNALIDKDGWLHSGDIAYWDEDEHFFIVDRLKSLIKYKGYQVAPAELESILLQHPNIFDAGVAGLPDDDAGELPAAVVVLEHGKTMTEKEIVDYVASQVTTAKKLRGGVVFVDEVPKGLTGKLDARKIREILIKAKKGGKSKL
Consider `COP(=O)(OC)O/C(=C\Cl)c1cc(Cl)c(Cl)cc1Cl`, for which the outcome was inactive.
Same read-out and setting: under `CC(C)c1cccc(C(C)C)c1O` stands “inactive”; under `CCOP(=S)(OCC)Oc1nc(Cl)c(Cl)cc1Cl`, “inactive”; under `CC12CC1(C)C(=O)N(c1cc(Cl)cc(Cl)c1)C2=O` (stereo unspecified), “inactive”.
The same measure, in the same setting: under `C[C@H]1CCCC(=O)CCC/C=C/c2cc(O)cc(O)c2C(=O)O1` stands “inactive”.
`CCCCCCCCSC(=O)Oc1cc(Cl)nnc1-c1ccccc1`: the AC50 is 81.7 µM (active).
For `CC1(C)Cc2cccc(O)c2O1`, the call was inactive.
On the same count and under the same terms, then `CC1(C)CCC(Cc2ccc(Cl)cc2)C1(O)Cn1cncn1` (stereo unspecified), with “inactive”; and `Oc1cccc2cccnc12`, with “inactive”.
Still for that read-out and setting: then `CC(C)(c1ccc(OCC2CO2)cc1)c1ccc(OCC2CO2)cc1` (stereo unspecified), with “inactive”; and `Cc1ccccc1N`, with “inactive”; and `CCC(C)(C)c1ccc(O)c(C(C)(C)CC)c1`, with “inactive”.
Consider `CCOC(=O)Nc1cccc(OC(=O)Nc2ccccc2)c1`, for which the AC50 was 29.1 µM (active).
As to `Cc1ccc2ccccc2c1C`, the compound was called inactive.
Same read-out and setting: under `Cc1ccc(N)cc1Cl` stands “inactive”; under `CCOP(=S)(OCC)SCSP(=S)(OCC)OCC`, “inactive”; under `CC(C)(C)CC(C)(C)c1ccc(O)cc1`, “inactive”.
Same read-out and setting: under `CCC1(c2ccc(N)cc2)CCC(=O)NC1=O` (stereo unspecified) stands “inactive”; under `O=C(O)C(F)(F)C(F)(F)C(F)(F)C(F)(F)C(F)(F)C(F)(F)F`, “inactive”.
On the same count and under the same terms, under `CC(C)(c1ccccc1)c1ccc(O)c(C(C)(C)c2ccccc2)c1` stands “inactive”; under `NNC(=S)NN`, “inactive”.
On to `CC(C)(C)c1cc(O)ccc1O`, for which the AC50 is 79.7 µM (active) and 80.7 µM (active); the call was inactive.
In the case of `CCCCCCCCc1ccc(O)cc1`, the call was inactive.
The same measure, in the same setting: under `Clc1ccc(COC(Cn2ccnc2)c2ccc(Cl)cc2Cl)cc1` (stereo unspecified) stands “inactive”.
Turning to `COP(=S)(OC)Oc1ccc(Sc2ccc(OP(=S)(OC)OC)cc2)cc1`, the AC50 was 53.8 µM (active).
As to `OCc1ccco1`, the compound was classed as inactive.
Consider `O=C(Nc1ccc2[nH]ccc2c1)c1cc2cc(F)ccc2n1Cc1cccc(F)c1`, for which the AC50 is 33.3 µM (active).

For the next experiment, the system named is zebrafish Androgen Receptor (AR), gene 100005148. Kind of experiment: ATG_zfAR_XSP1: Attagene TRANS-FACTORIAL Multi-Species (XSP1) HepG2 Assay for zebrafish Androgen Receptor (AR) (AID 2283771). Summed up:
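HepG2 cells were transiently transfected with a zebrafish AR-GAL4 reporter system and partially stimulated with 3 nM 6-alpha-fluorotestosterone. Reporter mRNA was measured after 24 h dosing by RT-PCR with capillary electrophoresis, and gain-of-signal was fitted relative to DMSO.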
As to `C[C@]12CCC(=O)C[C@@H]1CC[C@@H]1[C@@H]2CC[C@]2(C)[C@@H](O)CC[C@@H]12`, the concentration at half-maximal activity (AC50) is 0.0358 µM (active).
In the case of `CC12CC1(C)C(=O)N(c1cc(Cl)cc(Cl)c1)C2=O` (stereo unspecified), the result was inactive.
As for `CC1(C)CCC(Cc2ccc(Cl)cc2)C1(O)Cn1cncn1` (stereo unspecified), the AC50 is 165 µM (active).
Regarding `CC(C)(C)CC(C)(C)c1ccc(O)cc1`, the compound was classed as inactive.

The target of a further experiment is zebrafish Estrogen Receptor (ESR1), esr1 (gene 259252) (UniProt P57717). Kind of experiment: ATG_zfER1_XSP1: Attagene TRANS-FACTORIAL Multi-Species (XSP1) HepG2 Assay for zebrafish Estrogen Receptor (ESR1) (AID 2283772). Summed up: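 Readout: fluorescent reporter mRNA, RT-PCR plus FAM labelling, HpaI digest, capillary electrophoresis; gain-of-signal fit vs DMSO. HepG2, transient multi-reporter TRANS (NR-GAL4 chimera), 24 h chemical exposure, 3 nM 6-alpha-fluorotestosterone co-added.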
Chain of zebrafish Estrogen Receptor (ESR1), esr1 (gene 259252) (P57717 whole entry, looked up, the tested form may be a part): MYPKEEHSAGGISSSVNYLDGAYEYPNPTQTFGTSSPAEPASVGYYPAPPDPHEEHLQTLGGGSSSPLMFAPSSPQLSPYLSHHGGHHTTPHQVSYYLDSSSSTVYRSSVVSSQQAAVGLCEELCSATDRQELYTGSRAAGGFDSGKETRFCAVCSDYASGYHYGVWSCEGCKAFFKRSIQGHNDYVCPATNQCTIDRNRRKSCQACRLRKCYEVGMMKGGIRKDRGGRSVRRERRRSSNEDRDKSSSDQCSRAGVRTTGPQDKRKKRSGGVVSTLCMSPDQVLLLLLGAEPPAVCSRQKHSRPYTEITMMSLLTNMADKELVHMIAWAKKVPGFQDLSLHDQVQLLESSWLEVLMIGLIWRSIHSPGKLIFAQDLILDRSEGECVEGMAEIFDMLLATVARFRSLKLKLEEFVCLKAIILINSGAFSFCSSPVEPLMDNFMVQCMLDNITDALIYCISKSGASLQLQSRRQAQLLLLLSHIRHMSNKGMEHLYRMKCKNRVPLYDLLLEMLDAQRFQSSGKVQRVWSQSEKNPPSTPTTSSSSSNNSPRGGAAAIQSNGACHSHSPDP
Turning to `CC12CC1(C)C(=O)N(c1cc(Cl)cc(Cl)c1)C2=O` (stereo unspecified), the result was inactive.
The same measure, in the same setting: then `CC1(C)CCC(Cc2ccc(Cl)cc2)C1(O)Cn1cncn1` (stereo unspecified), with “inactive”; and `CC(C)(C)c1cc(O)ccc1O`, with “inactive”.

The next experiment relates to zebrafish Estrogen Receptor (ESR2B), gene 317733. Kind of experiment: ATG_zfER2b_XSP1: Attagene TRANS-FACTORIAL Multi-Species (XSP1) HepG2 Assay for zebrafish Estrogen Receptor (ESR2B) (AID 2283773). The method in brief:
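Gain-of-signal endpoint relative to DMSO: reporter transcript levels quantified by RT-PCR and capillary electrophoresis after 24 h compound exposure of HepG2 cells expressing a zebrafish ER2b-Gal4 chimera.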
Take `COP(=O)(OC)O/C(=C\Cl)c1cc(Cl)c(Cl)cc1Cl`: the half-maximal activity concentration (AC50) is 73.9 µM (active).
On the same count and under the same terms, then `C[C@]12CCC(=O)C[C@@H]1CC[C@@H]1[C@@H]2CC[C@]2(C)[C@@H](O)CC[C@@H]12`, with 1 µM (active); and `CC12CC1(C)C(=O)N(c1cc(Cl)cc(Cl)c1)C2=O` (stereo unspecified), with 60.6 µM (active).
For the compound `O=C1C2(Cl)C3(Cl)C4(Cl)C(Cl)(Cl)C5(Cl)C3(Cl)C1(Cl)C5(Cl)C24Cl` (stereo unspecified), the AC50 was 1.93 µM (active).
On to `CC1(C)CCC(Cc2ccc(Cl)cc2)C1(O)Cn1cncn1` (stereo unspecified), for which the AC50 was 27.7 µM (active).
For `CC(C)(C)CC(C)(C)c1ccc(O)cc1`, the AC50 was 1.7 µM (active).
Same read-out and setting: then `CC(C)(C)c1cc(O)ccc1O`, with 20 µM (active).

For a further experiment, the system named is frog Estrogen Receptor (ESR2), gene 100174814. Kind of experiment: ATG_frER2_XSP1: Attagene TRANS-FACTORIAL Multi-Species (XSP1) HepG2 Assay for frog Estrogen Receptor (ESR2) (AID 2283774). The method in brief: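 Transactivation of an exogenous receptor-Gal4 fusion is tracked in transfected HepG2 cells via induced reporter transcript levels. After 24 h treatment, RT-PCR with capillary electrophoresis quantifies signal gain over DMSO.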
On to `C[C@]12CCC(=O)C[C@@H]1CC[C@@H]1[C@@H]2CC[C@]2(C)[C@@H](O)CC[C@@H]12`, for which the AC50 was 1.31 µM (active).
Same read-out and setting: then `CC12CC1(C)C(=O)N(c1cc(Cl)cc(Cl)c1)C2=O` (stereo unspecified), with 24.7 µM (active); and `O=C1C2(Cl)C3(Cl)C4(Cl)C(Cl)(Cl)C5(Cl)C3(Cl)C1(Cl)C5(Cl)C24Cl` (stereo unspecified), with 2.24 µM (active).
Same read-out and setting: then `CC1(C)CCC(Cc2ccc(Cl)cc2)C1(O)Cn1cncn1` (stereo unspecified), with 26.3 µM (active).
`CC(C)(C)CC(C)(C)c1ccc(O)cc1`: the AC50 was 2.75 µM (active).
Same read-out and setting: then `CC(C)(C)c1cc(O)ccc1O`, with 22.4 µM (active).

Test system in a further experiment: not listed separately
The experiment is described as follows: ACEA_AR_agonist_AUC_viability: ACEA Biosciences xCELLigence Real-Time Cell Analysis on Androgen Receptor Agonism for Viability (AID 2283775).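 As to AC50: viability read 80 hours after compound addition.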 The method in brief:
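Read-out is area under the impedance curve at 80 h post-dose in 22Rv1 cells, with DMSO as baseline and signal loss taken as reduced viability. Compounds ran in duplicate from 100 uM final.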
Take `COP(=O)(OC)O/C(=C\Cl)c1cc(Cl)c(Cl)cc1Cl`: the compound was called inactive.
For `CC(=O)[O][Hg][c]1ccccc1`, the AC50 was 1.68 µM (active).
Same read-out and setting: then `CCC(=O)C(CC(C)N(C)C)(c1ccccc1)c1ccccc1` (stereo unspecified), with 22.3 µM (active).
Take `CC(C)c1cccc(C(C)C)c1O`: the call was inactive.
Take `CCOP(=S)(OCC)Oc1nc(Cl)c(Cl)cc1Cl`: the AC50 is 83.9 µM (active).
With `CC(C#N)CCC#N` (stereo unspecified), the result was inactive.
The same measure, in the same setting: then `CC12CC1(C)C(=O)N(c1cc(Cl)cc(Cl)c1)C2=O` (stereo unspecified), with “inactive”.
Consider `C[C@H]1CCCC(=O)CCC/C=C/c2cc(O)cc(O)c2C(=O)O1`, for which the AC50 is 30.3 µM (active) and the compound was called inactive.
Regarding `CC(=O)C=C(C)C`, the compound was classed as inactive.
For the compound `O=C1C2(Cl)C3(Cl)C4(Cl)C(Cl)(Cl)C5(Cl)C3(Cl)C1(Cl)C5(Cl)C24Cl` (stereo unspecified), the concentration at half-maximal activity (AC50) was 7.07 µM (active).
For `Oc1ccc(-c2ccccc2)cc1`, the compound was classed as inactive.
`CC1(C)Cc2cccc(O)c2O1`: the outcome was inactive.
For `CC1(C)CCC(Cc2ccc(Cl)cc2)C1(O)Cn1cncn1` (stereo unspecified), the call was inactive.
Turning to `Oc1cccc2cccnc12`, the AC50 is 22.3 µM (active) and 6.75 µM (active).
For the compound `CC(C)(c1ccc(OCC2CO2)cc1)c1ccc(OCC2CO2)cc1` (stereo unspecified), the result was inactive.
On the same count and under the same terms, under `Cc1ccccc1N` stands “inactive”.
For the compound `C[C@@H]1C[C@@H]([C@H](O)CC2CC(=O)NC(=O)C2)C(=O)[C@@H](C)C1`, the half-maximal activity concentration (AC50) was 2.1 µM (active).
With `CCC(C)(C)c1ccc(O)c(C(C)(C)CC)c1`, the outcome was inactive.
Still for that read-out and setting: then `CCOC(=O)Nc1cccc(OC(=O)Nc2ccccc2)c1`, with “inactive”; and `Cc1ccc(N)cc1Cl`, with “inactive”; and `CCOP(=S)(OCC)SCSP(=S)(OCC)OCC`, with “inactive”.
As to `CC(C)(C)CC(C)(C)c1ccc(O)cc1`, the AC50 is 10.4 µM (active).
As to `COc1cc(OC)nc(NC(=O)NS(=O)(=O)c2ncccc2C(=O)N(C)C)n1`, the AC50 is 1.74 µM (active).
Consider `ClC1(Cl)C2(Cl)C3(Cl)C4(Cl)C(Cl)(Cl)C5(Cl)C3(Cl)C1(Cl)C5(Cl)C24Cl` (stereo unspecified), for which the result was inactive.
Still for that read-out and setting: under `CCC1(c2ccc(N)cc2)CCC(=O)NC1=O` (stereo unspecified) stands “inactive”; under `O=C(O)C(F)(F)C(F)(F)C(F)(F)C(F)(F)C(F)(F)C(F)(F)F`, “inactive”.
Consider `CC(C)(c1ccccc1)c1ccc(O)c(C(C)(C)c2ccccc2)c1`, for which the AC50 was 10.1 µM (active).
With `NNC(=S)NN`, the outcome was inactive.
Consider `CC(C)(C)c1cc(O)ccc1O`, for which the AC50 was 90.9 µM (active).
On the same count and under the same terms, under `CCCCCCCCc1ccc(O)cc1` stands 29.8 µM (active).
Take `Cl/C=C/Cl`: the outcome was inactive.
Same read-out and setting: then `COP(=S)(OC)Oc1ccc(Sc2ccc(OP(=S)(OC)OC)cc2)cc1`, with “inactive”; and `OCc1ccco1`, with “inactive”.
As to `O=C(Nc1ccc2[nH]ccc2c1)c1cc2cc(F)ccc2n1Cc1cccc(F)c1`, the AC50 was 14.5 µM (active).

Broadly, the AC50 is the concentration giving half of the maximal activity seen.
